Earlier results on 16 molecules are cited in PubChem BioAssay AID977611.

Hit rate of the full screen: of about 3,900 compounds, about 3,900 (100%) were called active. The limit is not given here; nearly all actives have Kd up to about 4200 µM. So high a share suggests a set chosen from earlier hits. The list shows a part of the results.

The nature of the data set: PubChem AID 977611. The settings on record: PDB protein-ligand complexes, literature Kd.

On to `CNC(=O)Nc1cc(Br)cc(NC(=O)NS(=O)(=O)c2cc(C)c(CCOC)s2)n1`, for which the Kd – broadly, the constant that tells how readily two partners part at equilibrium – (protein: Fructose-1,6-bisphosphatase 1, PDB entry 4mjo) was 0.6 µM (active).
Regarding `CNC(=O)C[C@H](C)O[P+](O)(O)OC`, the Kd (protein: Lysozyme C, PDB entry 4tun) was 3.87 µM (active).
Take `CC(=O)N[C@H]1[C@H]([C@H](O)[C@H](O)CO)O[C@@](OC[C@H]2O[C@@H](O)[C@H](O)[C@@H](O)[C@H]2O)(C(=O)O)C[C@@H]1O`: the Kd by setting is: (protein: H5 (VN1194) Influenza Virus Haemagglutinin, PDB entry 4bgx) 17000 µM (active); (protein: Hemagglutinin HA1, PDB entry 4kon) 0.33 µM (active); (protein: Hemagglutinin(mutant form), PDB entry 4k67) 372 µM (active); (protein: Hemagglutinin, PDB entry 4k64) 1000 µM (active); (protein: Telomeric repeat-binding factor 2, PDB entry 4lkk) 1.2 µM (active); (protein: neuraminidase, PDB entry 4gzx) 645 µM (active).
As for `CC(=O)N[C@H]1[C@H]([C@H](O)[C@H](O)CO)O[C@@](O[C@H]2[C@@H](O)[C@@H](CO)O[C@@H](O[C@H]3[C@H](O)[C@@H](O)[C@@H](O)O[C@@H]3CO)[C@@H]2O)(C(=O)O)C[C@@H]1O`, under “protein: Carbohydrate binding domain from Streptococcus pneumoniae NanA sialidase, PDB entry 4c1w”, the Kd was 0.00039 µM (active).
For `CO[C@]1(C(=O)O)C[C@H](O)[C@@H](NC(=O)CO)[C@H]([C@H](O)[C@H](O)CO)O1`, the Kd (protein: Outer capsid protein VP4, PDB entry 3tay) is 420 µM (active).
With `CC(=O)N[C@H]1[C@H]([C@H](O)[C@H](O)CO)O[C@@H](C(=O)O)C[C@@H]1O`, the Kd is 0.024 µM (active) (protein: hemagglutinin with F95Y mutation of influenza virus B/Lee/40(F95Y mutant), PDB entry 4nrk) and 0.0024 µM (active) (protein: hemagglutinin with F95Y mutation of influenza virus B/Lee/40, PDB entry 4nrl).
With `CC(=O)N[C@@H]1[C@@H](O[C@@H]2O[C@@H](C)[C@@H](O)[C@@H](O)[C@@H]2O)[C@H](O[C@@H]2O[C@H](CO)[C@H](O)[C@H](O[C@]3(C(=O)O)C[C@H](O)[C@@H](NC(C)=O)[C@H]([C@H](O)[C@H](O)CO)O3)[C@H]2O)[C@@H](CO)O[C@@H]1O`, for the setting “PDB entry 4dxg”, the Kd was 0.087 µM (active).
With `CC(=O)N[C@@H]1[C@@H](O)[C@H](O[C@@H]2O[C@H](CO)[C@H](O)[C@H](O[C@]3(C(=O)O)C[C@H](O)[C@@H](NC(C)=O)[C@H]([C@H](O)[C@H](O)CO)O3)[C@H]2O)[C@@H](CO)O[C@H]1O`, the Kd by setting is: (protein: Hemagglutinin, PDB entry 4k63) 60 µM (active); (protein: Neuraminidase, PDB entry 4gzw) 30 µM (active); (protein: hemagglutinin, PDB entry 4lkg) 0.16 µM (active); (protein: hemagglutinin, PDB entry 4lkj) 0.2 µM (active).
On to `CC(=O)N[C@H]1[C@H]([C@H](O)[C@H](O)CO)O[C@@](O[C@@H]2[C@@H](O)[C@H](O)O[C@H](CO)[C@@H]2O)(C(=O)O)C[C@@H]1O`, for which the Kd (protein: Hemagglutinin(mutant form), PDB entry 4k66) is 554 µM (active).
For `CC(=O)N[C@H]1[C@H]([C@H](O)[C@H](O)CO)O[C@@](O)(C(=O)O)C[C@@H]1O`, the dissociation constant (Kd) (protein: hemagglutinin, PDB entry 4lkh) is 1000 µM (active).
On to `CC(=O)N[C@H]1[C@H](O[C@@H]2[C@@H](O)[C@H](O)O[C@H](CO)[C@@H]2O)O[C@H](CO)[C@@H](O[C@@H]2O[C@H](CO)[C@H](O)[C@H](O[C@]3(C(=O)O)C[C@H](O)[C@@H](NC(C)=O)[C@H]([C@H](O)[C@H](O)CO)O3)[C@H]2O)[C@@H]1O`, for which, for the setting “protein: Hemagglutinin HA1, PDB entry 4kom”, the Kd was 0.1 µM (active).
Turning to `CC(=O)N[C@H]1[C@H]([C@H](O)[C@H](O)CO)O[C@@](O[C@H]2[C@@H](O)[C@@H](CO)O[C@@H](O[C@H]3[C@H](O)[C@@H](O)[C@H](O)O[C@@H]3CO)[C@@H]2O)(C(=O)O)C[C@@H]1O`, the Kd reads like this: (protein: Human galectin-3 CRD K176L mutant, PDB entry 4lbl) 11 µM (active); (protein: wildtype Human galectin-3 CRD, PDB entry 4lbo) 1.7 µM (active).
As for `O=C(NC[C@@H](COC(=O)c1cc(O)c(O)c(O)c1)OC(=O)c1cc(O)c(O)c(O)c1)Oc1cccc(C(F)(F)F)c1`, the Kd (protein: Plasminogen activator inhibitor 1, PDB entry 4g8o) is 0.022 µM (active) and the Kd (protein: Plasminogen activator inhibitor-1, PDB entry 4g8r) is 0.022 µM (active).
`C[C@H]1N[C@@H]2[C@@H](O)[C@H](O)[C@@H](CO)O[C@@H]2S1`: the Kd reads like this: (protein: BETA-N-ACETYLHEXOSAMINIDASE, PDB entry 4az5) 1.02 µM (active); (protein: BETA-N-ACETYLHEXOSAMINIDASE, PDB entry 4azc) 1.38 µM (active).
Take `CN1Cc2c(ccc3c2OCO3)-c2ccc3cc4c(cc3c21)OCO4`: the Kd was 28 µM (active) (protein: Chitinase A(W275G mutant), PDB entry 3as0) and 2.3 µM (active) (protein: Chitinase A, PDB entry 3arv).
In the case of `N[C@@H](CCC(=O)N[C@@H](CSCCN(CCCl)c1ccc(CCCC(=O)O)cc1)C(=O)NCC(=O)O)C(=O)O`, under “protein: Glutathione S-transferase A1, PDB entry 4hj2”, the Kd was 2950 µM (active).
